According to PubChem BioAssay AID463190 (Sanford-Burnham Center for Chemical Genomics, 2010):
Screen size: about 330,000 compounds; about 7,300 (2.2%) were called active.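 How the source made its calls: active means inhibition of at least 40%; inactive means the rest.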 Shown is part of a subset that was picked to be rich in actives.

Test: growth inhibition of tim10-1 ts yeast – luminescence, uHTS, primary screen (AID 463190);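 further: mutant grown at 25 °C; 0% = DMSO wells with yeast and 100% = wells holding no yeast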
Conditions: S. cerevisiae tim10-1 ts strain growth, BacTiter-Glo, 24 h; at 20 µM; stronger effect = higher value

| SMILES | inhibition |
| --- | --- |
| O=C(C1CCC(=O)N(C2CC2)C1)N1CCN(c2ccc(Cl)cc2)CC1 (stereo not drawn) | -6.67% (inactive) |
| Cc1ccc(NC(=O)Cc2nc(COC(=O)C(C)NS(=O)(=O)c3ccc(C)cc3)cs2)cc1 (stereo not drawn) | 15.7% (inactive) |
| O=S(=O)(Nc1ccc(Oc2ncccn2)c(Cl)c1)c1ccc(F)cc1 | 15.3% (inactive) |
| CC(C)(C)c1cnnn1-c1ccc([N+](=O)[O-])cc1 | 12% (inactive) |
| O=C(c1ccc2nc(N3CCOCC3)sc2c1)N1CCN(c2ccc(Cl)cc2)CC1 | 49.1% (active) |
| O=C(CCCOc1ccc(Cl)cc1Cl)NNC(=O)C1CCC1 | 5.85% (inactive) |
| Cc1ccc(C)c(-n2ccnc2SCC(N)=O)c1 | 1.23% (inactive) |
| C/C=C/c1ccc(OCCCCN2CCC(C)CC2)c(OC)c1 | 15.8% (inactive) |
| O=c1c(Cl)c(NCc2ccc(F)cc2Cl)cnn1C12CC3CC(CC(C3)C1)C2 | 43.1% (active) |
| CCN(CC(=O)Nc1ccccc1C(=O)NC1CC1)Cc1cccs1 | 17.5% (inactive) |
| COc1ccc([N+](=O)[O-])cc1NC(=O)CCc1ccccc1 | 27.1% (inactive) |
| CN(C)CCN(C(=O)C1CCCCC1)c1nc2cc3c(cc2s1)OCO3 | 16.1% (inactive) |
| CN1CCc2c(sc3c2c(NCc2ccco2)nc2nnnn23)C1 | 21.9% (inactive) |
| COc1ccc(CCNC(=O)c2cnc(Cl)c(Cl)c2)cc1 | 17.4% (inactive) |
| C/C(=N\Nc1ccc([N+](=O)[O-])cc1)c1ccc(-n2nncc2C(C)(C)C)cc1 | -1.51% (inactive) |
| CN(C)CCN(C(=O)CN1C(=O)c2ccccc2C1=O)c1nc2cc3c(cc2s1)OCCO3 | -13.3% (inactive) |
| O=[N+]([O-])c1cc(C(F)(F)F)ccc1NN=C1CCCC1 | -6.28% (inactive) |
| CN(C(=O)CC(NC(=O)c1ccccc1)(c1ccccc1)c1ccccc1)c1ccccc1 | 41.7% (active) |
| COc1cc(/C=N/NC(=O)c2ccc(N3CCCC3=O)cc2)ccc1O | 13.5% (inactive) |
| COC(=O)c1cc(S(=O)(=O)NCC2CCN(Cc3ccc(Cl)cc3)CC2)cn1C | -24.4% (inactive) |
| O=C(CCc1ccc(S(=O)(=O)N2CCOCC2)cc1)Nc1ccc2ccccc2c1 | 41.9% (active) |
| O=c1[nH]cnc2c1c(-c1ccccc1)cn2-c1ccc(F)cc1 | 34.1% (inactive) |
| O=C(COc1ccc(-n2cnnn2)cc1)Nc1ccccc1Cl | -7.79% (inactive) |
| O=C(N/N=C/c1cccc(OCc2ccccc2)c1)c1ccc(Br)o1 | 27.9% (inactive) |

| SMILES | inhibition |
| --- | --- |
| COCCOC(=O)C1=C(C)N=c2s/c(=C\c3cccs3)c(=O)n2C1c1cccs1 (stereo not drawn) | 15.4% (inactive) |
| C[C@@H](NC(=O)OC(C)(C)C)c1nnc(S(=O)(=O)Cc2ccccc2)o1 | 45.1% (active) |
| COc1ccc(N2CCN(C(=O)c3ccc4c(Cl)c5c(nc4c3)CCCC5)CC2)cc1 | -0.417% (inactive) |
| O=C(CCCC(=O)N1CCN(c2cccc(Cl)c2)CC1)c1ccccc1 | 29.5% (inactive) |
| O=C(Nc1ccc2oc(-c3ccc4ccccc4c3)nc2c1)c1cccs1 | 3.31% (inactive) |
| CCS(=O)(=O)c1cc([N+](=O)[O-])c(Sc2ccccc2N)s1 | 7.45% (inactive) |
| Cc1cc(N=Nc2ccc3ccccc3c2)ccc1O | 57.7% (active) |
| CCN(CC(=O)NCc1cccs1)c1nnnn1-c1ccccc1 | -19.2% (inactive) |
| CCOc1ccc2nc(N3CCCN(C(=O)Nc4ccccc4C)CC3)c(C#N)cc2c1 | 42.1% (active) |
| Brc1ccc2nc(N3CCCC3)sc2c1 | 22.5% (inactive) |
| COc1ccc(OC)c(S(=O)(=O)N2CCCC(C(=O)N3CCC(C(N)=O)CC3)C2)c1 (stereo not drawn) | -23.6% (inactive) |
| CC(=O)c1cc(CN2CCC(n3nccc3NC(=O)c3ccccc3Cl)CC2)cs1 | -3.89% (inactive) |
| COc1ccc(CCNc2nc(C)cc(C)n2)cc1OC | -4.02% (inactive) |
| CC(=O)NS(=O)(=O)c1ccc2c(c1)Cc1cc(S(=O)(=O)NC(C)=O)ccc1-2 | -1.53% (inactive) |
| Cc1cccc(NC(=S)NCCN(C2CCCCC2)C2CCCC2)c1 | 28.1% (inactive) |
| CCC(=O)Nc1cccc(C2=NOC3(C2)C[C@@H](C(N)=O)N(C(=O)c2cc([N+](=O)[O-])cc([N+](=O)[O-])c2C)C3)c1 (stereo partly drawn) | 9.39% (inactive) |
| C#CCOCCOCCOCCNc1nc(N2CCN(C(=O)[C@H](CO)n3cc([C@@H](N)C(C)C)nn3)CC2)nc(N2CCN(C(=O)[C@H](CCC(=O)O)n3cc([C@@H](N)[C@H](C)CC)nn3)CC2)n1 | 9.15% (inactive) |
| O=C(CSC(=S)N1CCCCC1)c1c(F)cccc1F | 9.67% (inactive) |
| COc1ccc(CNC(=O)/C(C#N)=C/c2cccc(OC)c2OC)cc1 | 63.8% (active) |
| O=C(CSc1ccc(-c2ccc(Br)cc2)nn1)NCC1CCCO1 (stereo not drawn) | 17.5% (inactive) |
| CCCc1cc(C(=O)Nc2ccc(Cl)cn2)cs1 | 27.7% (inactive) |
| O=C(Nc1nnc(-c2ccc(Cl)cc2)o1)c1ccccc1Br | 6.25% (inactive) |
| COc1c(C)c2c(c(O)c1C/C=C(\C)CCC(=O)O)C(=O)OC2 | 4.45% (inactive) |
| Cc1ccc(N2C(=O)C(Cc3ccccc3)NC2=S)cc1 (stereo not drawn) | 44.1% (active) |

| SMILES | inhibition |
| --- | --- |
| CCOc1cc(/C=N/NC(=O)c2cc(-c3ccccc3)nc3ccccc23)ccc1O | 11.6% (inactive) |
| Cc1ccc(N2CC(C(=O)N3CCC4(CC3)CC(=O)c3ccccc3O4)CC2=O)cc1C (stereo not drawn) | 1.3% (inactive) |
| CCOC(=O)CC(NC(=O)C1c2ccccc2Oc2ccccc21)c1ccc(C)cc1 (stereo not drawn) | 5.58% (inactive) |
| Brc1ccc(-c2noc(-c3ccccc3)n2)o1 | 11.2% (inactive) |
| Cn1nc(C(C)(C)C)c([N+](=O)[O-])c1C(N)=O | -18.4% (inactive) |
| CCC(=O)c1ccc(OCC(=O)N(CC)CC2COc3ccccc3O2)cc1 (stereo not drawn) | 18.9% (inactive) |
| O=C1COc2ccc(C(=O)CSc3ccc(Br)cc3)cc2N1 | 14% (inactive) |
| COc1ccc(OCC(=O)NNC(=O)C2CCC2)cc1 | -8.95% (inactive) |
| Cc1ccc(C)c(N2CCN(C(=O)CCCCn3c(=O)[nH]c4ccccc4c3=O)CC2)c1 | 40.7% (active) |
| COc1ccc(N2C(=O)CC(Sc3n[nH]c(-c4ccc(C)cc4)n3)C2=O)cc1 (stereo not drawn) | 54.7% (active) |
| O=C(/C=C/c1cccs1)NCc1cccnc1 | 8.39% (inactive) |
| CCc1ccc(NC(=O)NC(C)c2ccc3c(c2)OCO3)cc1 (stereo not drawn) | 2.45% (inactive) |
| C=CCCC(=O)Nc1nc(C)c(-c2csc(Nc3ccc(Cl)cc3)n2)s1 | 41.2% (active) |
| CCS(=O)(=O)N1CCC(N2CCN(c3ccccc3)CC2)CC1 | 4.85% (inactive) |
| COc1ccccc1NC(=O)N1CCCC1C(=O)NCc1cccs1 (stereo not drawn) | 16.7% (inactive) |
| CNC(=O)N1c2ccccc2C=Cc2ccccc21 | -1.34% (inactive) |
| Cc1ccc2c(c1)C1CN(C)CCC1N2S(=O)(=O)c1ccc(Oc2ccc([N+](=O)[O-])cc2)cc1 (stereo not drawn) | 43.1% (active) |
| COc1ccc(C(=O)Nc2sc(C)c(C)c2CN2CCOCC2)cc1 | 34.2% (inactive) |
| CCOc1ccccc1NC(=O)Cn1nnc(C(=O)NCc2cccs2)c1N | 10.5% (inactive) |
| COc1ccc(N2C(=O)CC(SC(C)C)C2=O)cc1 (stereo not drawn) | -8.61% (inactive) |
| CCn1nc(C)c(NC(=O)/C=C/c2ccc(OC)c(COc3ccc(Br)cc3)c2)c1C | 52.1% (active) |
| COc1cc2c(cc1OC)C(C(=O)Nc1cc(C)c(OC)c(C)c1)CC(=O)N2 (stereo not drawn) | -5.96% (inactive) |
| Cc1ccc(/C=C/C(=O)O)cc1S(=O)(=O)N1CCC(Cc2ccccc2)CC1 | -0.486% (inactive) |
| CN(CC(=O)Nc1ccc(F)cc1)C(=O)c1ccc(-c2ccc(Cl)cc2)o1 | 21.8% (inactive) |

| SMILES | inhibition |
| --- | --- |
| COCCCN(C(=S)Nc1c(C)cc(C)cc1C)C(C)c1ccncc1 (stereo not drawn) | 21.3% (inactive) |
| CC(=O)Oc1ccc(C(=O)Nc2nccs2)cc1 | 8.42% (inactive) |
| COc1ccc(CCNc2nc3ccc(C)cc3n3cnnc23)cc1OC | 2.87% (inactive) |
| CC(=O)NCCC(=O)Nc1nc(-c2ccc3c(c2)OCCO3)cs1 | 4.76% (inactive) |
| Cc1occc(=O)c1OCc1ccc(F)cc1 | 1.21% (inactive) |
| COc1ccc(NC(=O)CN(C)C(=O)CNC(=O)C2CCCCC2)cc1 | 3.37% (inactive) |
| COc1cc(N=Cc2c(O)[nH]c3ccccc23)cc(OC)c1OC | 44% (active) |
| Cn1cccc1C(=O)OCC(=O)NCCc1ccccc1 | -4.06% (inactive) |
| COc1cccc(C(=O)Oc2cc(C)[nH]c(=O)c2[N+](=O)[O-])c1 | -4.85% (inactive) |
| Cc1cccc(NC(=S)N2CCCC(c3nc4ccccc4[nH]3)C2)c1 (stereo not drawn) | 0.466% (inactive) |
| O=S1(=O)CCO[C@H]2Cc3ccccc3[C@H]2N1Cc1ccccc1 | 10% (inactive) |
| CC(=O)Oc1cccc(C(=O)Nc2ccccc2NC(=O)c2cccc(OC(C)=O)c2)c1 | -9.31% (inactive) |
| CCOC(=O)c1c(-c2ccccc2)oc2cc(Br)c(O)cc12 | 48.2% (active) |
| N/C(=N\S(=O)(=O)c1cc(C(F)(F)F)cc(C(F)(F)F)c1)c1cccs1 | 5.1% (inactive) |
| CCOC(=O)NC(=O)/C(C#N)=C\c1ccccc1 | 2.89% (inactive) |
| O=C(NCCc1ccco1)c1nn(Cc2ccccc2)c(=O)c2ccccc12 | 14.5% (inactive) |
| CC(C)c1ccc(S(=O)(=O)N2CCN(C(C)C(=O)NC3CCCC3)CC2)cc1 (stereo not drawn) | 13.4% (inactive) |
| CCOC(=O)c1ccccc1N1C(=O)C2Sc3[nH]c(=O)sc3C(/C=C/c3ccccc3)C2C1=O (stereo not drawn) | 40.6% (active) |
| O=C(Oc1c(-c2ccco2)oc2ccccc2c1=O)c1cccnc1 | 45.4% (active) |
| Cc1ccccc1OCC(=O)Nc1ccc2c(c1)ncn2C | 5.78% (inactive) |
| CSc1nnc(C2CCCN(CC(=O)Nc3ccccc3N3CCOCC3)C2)n1C(C)C (stereo not drawn) | -3.94% (inactive) |
